High-throughput results deposited in PubChem by National Center for Advancing Translational Sciences (NCATS).
Shiga inhibitor – Shiga toxin inhibition; 290,000 tested, 9.2% active; Vero cells, Shiga toxin protein synthesis inhibition reporter; inhibition, % at 38.7 µM; AID 2315; in the data active means inhibition mostly above about 28%, no sharp cut-off; inactive means mostly below about 43%
Cycloheximide cs – affects cycloheximide protein synthesis inhibition readout, counter-screen; cell reporter, cycloheximide protein synthesis inhibition counterscreen; max response, %; 300,000 tested, 12% active; AID 2314; in the data active means max response mostly above about 13%, no sharp cut-off; inactive means mostly below about 14%; further: read at 38.3 µM for the half of the compounds with a filed dose
Pf growth 96h – P. falciparum growth inhibition at 96 hours; AID 504834; Potency, µM (top dose mostly 28.7 µM), usual class: inhibitors; 320,000 tested, 6.9% active; P. falciparum luciferase reporter growth, 96 h
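Luminescence readout: decreased luciferase signal marks inhibited growth of reporter-expressing P. falciparum in infected red cells (2% hematocrit, 0.05% parasitemia final), exposed to compound two generations (96 h, 37 C, 5% CO2).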
Pf growth 48h – inhibits P. falciparum growth in the first generation, 48 h; P. falciparum luciferase growth in erythrocytes, 48 h; Potency, µM (series often up to 28.7 µM), hits mostly inhibitors; 310,000 tested, 5.9% active; AID 504832
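In quantitative HTS format, infected erythrocytes bearing luciferase-reporter parasites were treated for a single generation at 37 C. Luminescence after adding detection reagent served as the growth measure.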
Each line names hits and unclear results; the compound was inactive in the other large screens. Sampled rows, rich in hits. Any-hit rate of the full collection: about 21%. Unless noted, the call rests on the fitted dose curve; in most records, active means well fitted inhibition curve with a large enough effect; inconclusive means small, poorly fitted or top-dose-only effect, or another doubt; inactive means no such curve, though single readings can be large or run the other way.

Cc1nn(-c2ccccc2)c2c1C(c1ccncc1)C(C#N)=C(N)O2 (stereo not drawn)	none (no result: Pf growth 96h)
NC(=S)Nc1nc2ccccc2[nH]c1=O	none (no result: Pf growth 96h)
COP(=O)(OC)OC(c1ccc(Cl)cc1)P(=O)(OC)OC (stereo not drawn)	none (no result: Shiga inhibitor, Cycloheximide cs)
N/C(=N\OC(=O)C12CC3CC(CC(C3)C1)C2)c1ccncc1	Pf growth 96h inconclusive, Pf growth 48h 10µM
CCC1(C)Cc2ccccc2-c2nc(NCCCO)[nH]c(=O)c21 (stereo not drawn)	none
COc1ccc(NS(=O)(=O)c2ccc(C)c(NC(=O)CNC(=O)c3ccco3)c2)cc1	none (no result: Shiga inhibitor, Cycloheximide cs)
CC(C)NC(=O)CSc1ccccc1C(=O)N1CCN(S(=O)(=O)Cc2ccccc2)CC1	none (no result: Shiga inhibitor, Cycloheximide cs)
CN(C)C(=O)Oc1ccc(C(=O)c2ccccc2)cc1	Shiga inhibitor 42, Cycloheximide cs 40 (no result: Pf growth 96h)
COc1ccc(C(=O)CSc2ccc(-c3ccccc3)nn2)cc1	Pf growth 96h inconclusive
COc1ccc2cc(C#N)c(SCC(=O)NNC(=O)Cc3ccccc3)nc2c1	none
COc1ccc(NS(=O)(=O)c2cccc(C(=O)NCc3ccco3)c2)cc1	none (no result: Shiga inhibitor, Cycloheximide cs)
N#Cc1ccccc1Cn1cc(C(=O)c2ccco2)c2ccccc21	Shiga inhibitor 23, Cycloheximide cs 47, Pf growth 96h inconclusive, Pf growth 48h inconclusive
CC(=O)c1cc2ccc(O)cc2oc1=O	none
CCC(=O)Nc1ccc(NC(=O)c2ccco2)cc1	Shiga inhibitor 57, Cycloheximide cs 25
CC(C)c1ccc(NC(=O)Cc2c(C(=O)O)n(C)c3ccccc23)cc1	Pf growth 96h inconclusive (no result: Pf growth 48h)
COc1ccccc1N=Nc1ccc(N)c(C)c1	Cycloheximide cs 32
C/C(=N\NC(=O)c1ccc(OC2OCCOC2Oc2ccc(C(=O)N/N=C(\C)c3ccncc3)cc2)cc1)c1ccncc1 (stereo not drawn)	Pf growth 96h inconclusive, Pf growth 48h 1.7µM
Cc1ccc(S(=O)(=O)N2CCC(C(=O)Nc3nnc(-c4ccc(F)cc4)s3)CC2)cc1	none
COc1ccc(C(c2sc3ncnn3c2O)N2CC(C)OC(C)C2)cc1OC (stereo not drawn)	Cycloheximide cs 17
CCn1c(C)nc2cc(N)ccc21	Cycloheximide cs 35.0
CCOc1ccc(S(=O)(=O)N(C)C2CCCCC2)cc1	Pf growth 96h 1.7µM
O=C1N/C(=C/c2ccsc2)C(=O)N1c1ccccc1	Shiga inhibitor 47, Cycloheximide cs 26, Pf growth 96h inconclusive
COc1ccc(CCNC(=O)C2CCN(S(=O)(=O)c3cnc[nH]3)CC2)cc1OC	Pf growth 96h inconclusive
O=C(COC(=O)c1ccccc1O)NCCC1=CCCCC1	Shiga inhibitor 90, Cycloheximide cs 47
COc1cc(/C=N/NC(=O)COc2ccccc2C)ccc1OC(=O)c1cccs1	none
CN(Cc1ccccc1)C1CCNCC1	none (no result: Shiga inhibitor)
CCOC(=O)c1cc2c(=O)n3cccc(C)c3nc2n(CC(C)C)c1=NC(=O)c1ccco1	Pf growth 96h 3.7µM, Pf growth 48h inconclusive
COC(=O)c1ccc(NC(=O)c2cccc(N3C(=O)C4C5C=CC(C6CC56)C4C3=O)c2)cc1 (stereo not drawn)	Shiga inhibitor 64, Cycloheximide cs 33, Pf growth 96h inconclusive
CCN1/C(=C\C(C)=O)Sc2ccc(OC)cc21	none (no result: Pf growth 48h)
O=C(NCc1cccnc1)C(=O)N/N=C/c1ccc([N+](=O)[O-])cc1	Pf growth 96h inconclusive
N#Cc1ccc2c(c1)C[C@]1(CCCCN3C(=O)c4ccccc4C3=O)Oc3c(c(=O)oc4ccccc34)C2O1	Pf growth 48h 1.69µM
COc1cccc(C2=NOC(C(=O)Nc3ccc(OC)c(OC)c3)C2)c1 (stereo not drawn)	Cycloheximide cs 17, Pf growth 96h inconclusive
COc1cc(N(C)C)cc(CN(C)CCc2ccc([N+](=O)[O-])cc2)c1O	none (no result: Pf growth 96h, Pf growth 48h)
CCOC(=O)C/C(C)=N/NC(=O)Nc1ccccc1	Shiga inhibitor active, Cycloheximide cs 39.6
CCCc1ccc(C(=O)NC(=O)c2ccccc2O)cc1	Cycloheximide cs 23.1, Pf growth 96h 0.37µM, Pf growth 48h 0.0657µM
O=C(COc1ccccc1)N(Cc1cc2ccccc2[nH]c1=O)CC1CCCO1 (stereo not drawn)	Cycloheximide cs 25, Pf growth 48h inconclusive
COc1cc(-c2nc3ccc(C)cn3c2NCc2ccccc2)ccc1SC1CCCCC1	Pf growth 96h 4.7µM, Pf growth 48h inconclusive (no result: Shiga inhibitor, Cycloheximide cs)
Cc1nonc1C(=O)N/N=C/c1ccc(O)cc1O	none
O=C(CSC(=S)N1CCOCC1)Nc1ncc2c(n1)CC(c1ccco1)CC2=O (stereo not drawn)	none
Cc1cc(Cl)ccc1OCC(=O)NCCOC(=O)Nc1sc(=S)n(C)c1C	Pf growth 96h 4.65µM
CCSc1nsc(NC(=O)Nc2ccc(F)cc2F)n1	Shiga inhibitor 87.1, Cycloheximide cs 59.2
Cc1ccc2c(C(=O)CN3CCN(C4CCCCC4)CC3)c(C)[nH]c2c1	Pf growth 48h 2.6µM
COc1ccccc1NS(=O)(=O)c1cccc(C(=O)N2CCCCCCC2)c1	none (no result: Shiga inhibitor, Cycloheximide cs)
O=[N+]([O-])c1cc(C(F)(F)F)cc([N+](=O)[O-])c1NCCNC(=S)Nc1ccc(Cl)c(Cl)c1	Pf growth 96h inconclusive, Pf growth 48h 9.3µM
Cc1ccccc1CC1(CO)CCCN(Cc2nc(-c3cccs3)oc2C)C1 (stereo not drawn)	Pf growth 48h inconclusive
O=C(N/N=C/c1cn(-c2ccccc2)nc1-c1cc2ccccc2o1)c1cccnc1	Shiga inhibitor 106.0, Cycloheximide cs 52.5, Pf growth 96h inconclusive, Pf growth 48h inconclusive
CNC(=O)c1oc(-c2ccccc2)nc1C	none
CCOc1ccc(C(=O)c2nc3c(n2O)CCCCC3)cc1	none
CC1CCC(NS(=O)(=O)c2ccc(Cl)nc2)CC1 (stereo not drawn)	none (no result: Shiga inhibitor, Cycloheximide cs)
O=C(Cn1cc(C(=O)c2ccco2)c2ccccc21)NC1CCCCC1	none
O=C(CN1CCOCC1)N/N=C/c1ccc(C(=O)O)cc1	Shiga inhibitor 85, Cycloheximide cs 53
CSCC[C@H](NC(=O)[C@@H]1CSC2c3ccccc3C(=O)N21)C(=O)NCc1ccco1 (stereo partly drawn)	Pf growth 96h inconclusive, Pf growth 48h inconclusive
COc1cccc(C(=O)NNC2=C(C(=O)C(F)(F)F)CCC2)c1	Shiga inhibitor 68, Cycloheximide cs 41
CN1/C(=C\C(=S)NC(=O)c2cccc(Br)c2)C(C)(C)c2ccccc21	Pf growth 96h 12µM, Pf growth 48h inconclusive
COc1ccc(C(C)=O)cc1CC(C(=O)c1ccc(F)cc1)N(C)C (stereo not drawn)	Pf growth 96h 10µM, Pf growth 48h inconclusive
Oc1ccc(C[C@@H]2CNCCN2CCc2cc(C(F)(F)F)cc(C(F)(F)F)c2)cc1	Pf growth 96h inconclusive, Pf growth 48h 8.28µM (no result: Shiga inhibitor, Cycloheximide cs)
CCOC(=O)c1ccc(NC(=O)NCCN2CCCCC2)cc1	Cycloheximide cs 9.3 (no result: Pf growth 96h)
O=c1cc(-c2ccccc2Cl)oc2c(Br)ccc(O)c12	Shiga inhibitor 78.1, Cycloheximide cs 30.8
Cc1nnc(Sc2nc3ccccc3o2)c2ccccc12	Cycloheximide cs 25.8 (no result: Pf growth 96h)
Cc1ccc(S(=O)(=O)Nc2cccc3cccnc23)cc1	Pf growth 96h 3.7µM (no result: Pf growth 48h)
Cc1ccc(-c2csc(N3CCC[C@@H]3C(=O)NCCn3c(-c4ccncc4)nc4ccccc43)n2)cc1	Pf growth 96h 3.3µM, Pf growth 48h inconclusive
CCOC(=O)N1CCN(C(=O)c2cccn3c(=O)c4c5c(sc4nc23)CCCC5)CC1	none
Cn1nnnc1SCCCNCc1ccccc1OCc1ccccc1Cl	none (no result: Pf growth 96h, Pf growth 48h)
CCOc1ccc(C(=O)Nc2cccc(-c3nc4ccccc4[nH]3)c2C)cc1[N+](=O)[O-]	none
